AddAB inh – less growth of phage-infected E. coli with AddAB | E. coli expressing H. pylori AddAB, absorbance growth | inhibition, % at 11.9 µM | 330,000 compounds, 0.29% hits; in the data active = inhibition above about 12%;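 also: 0% = vehicle wells of infected cells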
E coli growth-1 – counter-screen for AddAB inhibitors: E. coli growth inhibition; 330,000 compounds, 0.27% hits; AID 449728; inhibition, % at 11.9 µM; E. coli V3065 growth, OD600 absorbance, 18 h;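 active = inhibition above the campaign's mean inhibition across all tested compounds plus 3 SD, cut at about 9.9% in these data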;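 also: uninfected addAB+ strain grown without phage in ampicillin broth; 0% = DMSO wells and 100% = ciprofloxacin 0.95 µg/ml wells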
phage Ecoli inh – E. coli growth loss with phage present. inhibition, % at 11.9 µM. growth absorbance. 360,000 compounds, 0.26% hits; in the data active = inhibition above about 11%
E coli growth-2 – blocks Escherichia coli growth; OD600, 23 h; stronger effect = lower value; OD600 absorbance (no concentration beside the values); 330,000 compounds, 0.21% hits;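 active = OD600 absorbance below the run mean of sample wells minus 3.6 SD, in any replicate, cut at about 0.56 in these data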
Tat transport – blocks Tat-dependent protein export in E. coli; E. coli MC4100 TorA-mCherry Tat export, fluorescence; inhibition, % at 10 µM; 340,000 compounds, 0.036% hits;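 active = mean replicate inhibition at least 50% and at least half of replicates individually reaching 50%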;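 also: exported cargo escapes ClpAP degradation while cytoplasmic cargo is degraded and loses fluorescence; 0% = median of neutral control wells and 100% = median of NaSCN control wells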
Active calls of the source: *; / = no result shown. An excerpt weighted towards active compounds, which were near 0.5% of everything screened.

SMILES	AddAB inh	E coli growth-1	phage Ecoli inh	E coli growth-2	Tat transport
CCSc1nnc(NC(=O)c2ccccn2)s1	9	11*	0	0.67	19
Clc1ccc2c(c1)C(N1CCNCC1)Cc1ccccc1S2 (centres undefined)	-1	-1	/	0.55*	9
Cc1ccc(Nc2nc(NCc3ccco3)c3ccccc3n2)cc1	0	4	4	0.41*	-64
COCC1=C(C(=O)OC(C)OC(=O)OC(C)C)N2C(=O)C(NC(=O)C(=NOC)c3csc(N)n3)C2SC1 (centres undefined)	/	/	/	0.28*	/
Oc1ccc(CN2CCC(Cc3ccccc3)CC2)c2cccnc12	/	/	9	0.46*	/
O=C(O)Cn1cc(C=C2SC(=O)N(CC(=O)N3CCCCCC3)C2=O)c2ccccc21	/	/	/	0.67	/
O=C(Nc1cccc(Cl)c1)c1cc(N=Nc2ccc([N+](=O)[O-])cc2Cl)ccc1O	2	1	3	0.5*	-3
CC[C@@H](C(=O)[C@@H](C)[C@@H](O)[C@H](C)[C@@H]1O[C@@H]([C@@H](CC)C(=O)O)CC[C@@H]1C)[C@H]1O[C@]2(C=C[C@@H](O)[C@]3(CC[C@@](C)([C@H]4CC[C@](O)(CC)[C@H](C)O4)O3)O2)[C@H](C)C[C@@H]1C	/	/	12*	/	9
CC(C#Cc1c(C(C)Oc2ccccc2)nnn1Cc1ccccc1)Oc1ccccc1 (centres undefined)	/	/	/	0.68	/
COC(=O)C1=COC(OC2OC(CO)C(O)C(O)C2O)C2C(CO)=CCC12 (centres undefined)	/	/	/	0.64	/
c1ccc(Nc2nc(NCc3ccco3)c3ccccc3n2)cc1	4	3	3	0.31*	20
CC(C)N=C(N)N=C(N)Nc1ccc(Cl)cc1	-2	4	6	0.64	15
O=C(Nc1ccncc1)Nc1cccc(C(F)(F)F)c1	0	1	8	0.53	0
COc1cccc(NC(=O)C2CCCN2S(=O)(=O)c2cccc3cccnc23)c1 (centres undefined)	/	/	/	0.67	/
CN1CC(=O)N2C3c4ccccc4OCC3C(c3ccccc3)[C@]2(C)C1=O (some centres undefined)	/	/	/	0.7	/
COc1ccc(C(NC(C)=O)c2cc(Cl)c3cccnc3c2O)cc1OC (centres undefined)	10	9	8	/	-2
O=C1CC(c2ccc(S(=O)(=O)NCc3ccncc3)cc2)CN1 (centres undefined)	4	1	13*	0.73	-8
C(=Cc1ccccc1)C=NNc1nc(N2CCOCC2)nc(N2CCOCC2)n1	/	/	/	0.68	/
Cc1ccc(Nc2c(-c3ccccn3)nc3cc(C)ccn23)cc1	3	-1	7	0.4*	5
CCCCCCCCCCCCCCCC[n+]1cccc2ccccc21	6	4	4	0.092*	5
Cc1ccc(Nc2nc(N)c3ccccc3n2)cc1Cl	3	1	1	0.44*	-6
CCc1ccc(C=C2SC(=S)N(CC(=O)Nc3nc4ccccc4s3)C2=O)cc1	/	/	/	0.7	/
S=C(NCc1ccco1)Nc1ccc(Cl)c(Cl)c1	9	8	9	0.47*	-3
Nc1ncnc2c1ncn2C1O[C@H](CO)[C@@H](O)[C@@H]1O (some centres undefined)	-1	-2	1	/	-5
O=C(NC(NC(=S)Nc1ccccc1O)C(Cl)(Cl)Cl)c1ccco1 (centres undefined)	9	4	6	0.61	-14
SMILES	AddAB inh	E coli growth-1	phage Ecoli inh	E coli growth-2	Tat transport
Nc1nc(Nc2ccccc2)nc2ccccc12	1	-3	2	0.53*	1
O=C1C(=O)c2cccnc2-c2ncccc21	/	/	101*	/	/
CN1CC2C(c3ccc(C(F)(F)F)cc3)C3(c4ccc(C#N)cc4)CC2(C3)C1c1ccccc1 (centres undefined)	/	/	/	0.73	/
O=c1c(O)c(-c2ccccc2)oc2cc(O)cc(O)c12	6	3	7	0.69	7
COc1cc2c(cc1OC)CN(C(=S)Nc1ccccc1Cl)CC2	0	-4	2	0.43*	8
CCn1cc(C(=O)O)c(=O)c2cnc(N3CCN(C(=S)NC(=O)c4ccc(OC)cc4)CC3)nc21	7	6	1	0.43*	1
COc1ccc(C2CC(=O)C=C(c3ccc(CNC(=O)OC(C)(C)C)cc3)C2)cc1 (centres undefined)	/	/	/	0.72	/

Assay outcomes as filed in PubChem BioAssay.
